Assay outcomes: PubChem, National Center for Advancing Translational Sciences (NCATS)
NIH3T3 tox: NIH 3T3 cell cytotoxicity; NIH 3T3 viability, CellTiter-Glo ATP luminescence, 48-72 h; Potency, µM (doses to about 96.7 µM), for inactives: at the top dose activity change, negative = cytotoxicity, most hits filed as inhibitors; 94,000 tested, 4.3% active; AID 1345082; also: % is scaled to controls: 0 for no effect and ±100 for the full control effect; nearly all actives have a fitted effect of over 55% in size
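ATP-dependent luminescence (CellTiter-Glo) served as the viability signal for NIH 3T3 cells treated with compound for 48 or 72 hr at 37 °C.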
HEK293 tox: cytotoxic compounds in HEK 293 cells; HEK 293 viability, ATP luminescence (CellTiter-Glo), 48-72 h; Potency, µM (highest dose often 115 µM), inactives show top-dose activity change, negative = cytotoxicity, actives largely listed as inhibitors; 94,000 tested, 6.6% active; AID 1345083; also: % is scaled to controls: 0 for no effect and ±100 for the full control effect; nearly all actives have a fitted effect of over 60% in size
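HEK 293 cells at 250 cells/well were exposed to compounds by pintool transfer for 48 or 72 hr at 37 degree Celsius, 5% CO2. Viability was read as ATP-coupled luminescence with CellTiter-Glo after 10 min at room temperature.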
hNpr1 antagonist: antagonists of human natriuretic peptide receptor Npr1; P16066; HEK293 hNpr1 GloSensor cGMP, ANP-stimulated luminescence; Potency, µM (titrated, usually from 46.3 µM), for the others: at the top dose activity change, negative = inhibition, actives largely listed as inhibitors; 76,000 tested, 1.6% active; calls by dose curve; also: % is scaled to controls: 0 for no effect and ±100 for the full control effect; nearly all actives have a fitted effect of over 60% in size
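HEK293 cells stably expressing human Npr1 and cGMP GloSensor pGS-40F, loaded 2 h with 2% GloSensor reagent, given compound 30 min at room temperature. Luminescence read before and 20 min after 0.1 nM hNppA.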
FLuc inh: Photinus pyralis luciferase inhibition; P08659; AID 1347043; Potency, µM (doses to about 115 µM), usual class: inhibitors; 76,000 tested, 2.5% active; purified P. pyralis luciferase, luminescence, biochemical; also: % is scaled to controls: 0 for no effect and ±100 for the full control effect; nearly all actives have a fitted effect of over 65% in size
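Purified 10nM P. pyralis luciferase with 10uM D-luciferin and 10uM ATP in 50mM Tris acetate pH 7.5, 10mM Mg acetate, 0.01% Tween-20, 0.05% BSA. qHTS titration; luminescence read by CCD imager.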
Npr1 antag conf: confirmation of human Npr1 natriuretic peptide receptor antagonists; shares compounds with hNpr1 antagonist; HEK293 hNpr1 cGMP GloSensor luminescence, ANP-stimulated; Potency, µM (series often up to 57.6 µM), for inactives: at the highest dose activity change, negative = inhibition, actives largely listed as inhibitors; 1,400 tested, 76% active; AID 1347044; calls by dose curve; also: nearly all actives have a fitted effect of over 70% in size
Npr2 selectivity: antagonizes human Npr2, subtype selectivity check; AID 1347046; HEK293 hNpr2 GloSensor cGMP luminescence, CNP-stimulated; shares compounds with hNpr1 antagonist; Potency, µM (series often up to 57.6 µM), for the others: at the top dose activity change, negative = inhibition, most hits filed as inhibitors; 1,400 tested, 67% active; calls by dose curve; also: nearly all actives have a fitted effect of over 70% in size
FLuc inh counter: inhibits firefly luciferase, false Npr1 antagonist flag. shares compounds with hNpr1 antagonist. purified FLuc enzyme, luminescence, Km substrate. Potency, µM (series often up to 57.6 µM), for the others: top-dose activity change, negative = inhibition, actives largely listed as inhibitors. 1,400 tested, 0.7% active; also: 0% is about no effect
GloSensor cGMP: reduces cGMP signal in GloSensor control cells; 1,400 tested, 69% active; HEK293 GloSensor cGMP, SNP-stimulated, luminescence; AID 1347051; shares compounds with hNpr1 antagonist; Potency, µM (highest dose often 57.6 µM), for the others: at the top dose activity change, negative = inhibition, usual class: inhibitors; calls by dose curve; also: % is scaled to controls: 0 for no effect and ±100 for the full control effect; nearly all actives have a fitted effect of over 70% in size
An asterisk follows results filed as active; i = inactive; ? = inconclusive; / = no result shown; [ ] = remark or other dose. This is a sample that favours compounds with a hit; in the whole collection about 11% have one here. Unless noted, calls follow the shape of the dose curve; as a rule, active = well fitted curve in the direction sought with a large enough effect; inconclusive = small, poorly fitted or top-dose-only effect, or another doubt; inactive = no such curve, though single readings can be large; an effect the other way counts as inactive or inconclusive. Potency is read from the fitted curve at half-maximal effect.

SMILES	NIH3T3 tox	HEK293 tox	hNpr1 antagonist	FLuc inh	Npr1 antag conf	Npr2 selectivity	FLuc inh counter	GloSensor cGMP
COc1ccc(-c2ccc(C(=O)NCc3ccccn3)cc2)nn1	-24.3%	-21.6%	/	/	/	/	/	/
CCc1nc(CN2CCCC(CO)(CC3CC3)C2)cs1 (stereo not drawn)	?	-21.7%	-1.8%	i	/	/	/	/
Cc1ccc(C2Cn3nnc(C(=O)N4CCN(C(=O)Cc5cccc(F)c5)CC4)c3CO2)cc1 (stereo not drawn)	2.9%	?	11.2µM*	i	21.7µM*	21.7µM*	1.2%	21.7µM*
COc1ccc(NC(=O)N2CCc3c(c4ccccc4n3C)C2)cc1	?	?	-2.6%	?	/	/	/	/
Cc1ncsc1CN1CCCCC1c1nc(CCOc2ccc(F)cc2)no1 (stereo not drawn)	?	15.8µM*	10µM*	i	21.7µM*	19.3µM*	-0.6%	19.3µM*
CC1CCCN(c2ncnc3c2CN(c2cccnc2)C(=O)CN3C)C1 (stereo not drawn)	-16.7%	-23.7%	9.2%	i	/	/	/	/
Cn1cc(-c2cnc3[nH]cc(CC(=O)Nc4cccc(OC(F)(F)F)c4)c3c2)cn1	?	?	?	i	/	/	/	/
CN(C)c1ccc(C(=O)N2CC[C@@H](CC(=O)O)[C@@H](CCN3C[C@@H]4C[C@H](C3)c3cccc(=O)n3C4)C2)cc1	i	i	3.6%	i	/	/	/	/
C[S+](=O)([O-])N1CCC(c2nnc3n2C(C(=O)NCc2ccccc2Cl)CC3)CC1 (stereo not drawn)	-12.4%[138 µM]	-1.2%[172 µM]	/	/	/	/	/	/
CCCCn1c(=O)c(C(=O)NCC2CC2)nc2cccnc21	?	-24.4%[172 µM]	/	/	/	/	/	/
COc1ccc(-c2noc(CC3CCN(C(=O)c4ccc5c(c4)OCO5)CC3)n2)cc1	?	?	2.82µM*	i	5.44µM*	6.11µM*	1.3%	4.85µM*
O=C(C1CCCC1)N1CCC(CCOc2ccc(F)cc2)C1 (stereo not drawn)	?	?	?	i	?	?	2.7%	21.7µM*
O=C(Nc1ccc(F)cc1)C1CCN(c2nc3ncccc3o2)CC1	-14.0%	2.7%	/	/	/	/	/	/
COc1ccc(C(=O)Nc2ccc3c(c2)CN(Cc2ccc(F)cc2)C(=O)C(C)O3)c(OC)c1 (stereo not drawn)	?	31.6µM*	?	i	24.3µM*	?	1.9%	24.3µM*
O=C(CCc1nc2ccccc2s1)N1CCCC(c2nc(C3CCOCC3)no2)C1 (stereo not drawn)	-26.3%	?	-14.3%	i	-10.3%	1.6%	-7.2%	-4.1%
COc1cccc(-c2noc(CC3CCN(C(=O)c4ccc(OC)cc4C)CC3)n2)c1	?	?	3.55µM*	i	3.43µM*	4.85µM*	1.5%	2.73µM*
O=C(O)CCC(=O)N1CCC2(Cc3ccccc3N(C(=O)c3ccc(Cl)cc3)C2)C1 (stereo not drawn)	i	i	/	/	/	/	/	/
COc1ccc(CN2CC3(CCN(C(=O)c4cn[nH]c4-c4ccc(F)cc4)CC3)C2=O)cc1	?	28.2µM*	11.2µM*	i	13.7µM*	19.3µM*	-4.3%	12.2µM*
COc1ccc(CN2C[C@H]3CN(Cc4ccc([N+](=O)[O-])cc4)CCN3C2=O)cc1	?	?	22.4µM*	i	15.7µM*	17.7µM*	-0.3%[86.2 µM]	15.7µM*
